Experimental data from PubChem BioAssay.
Activity calls are given as the source filed them.

Tests used:
[1] = system: Plasmodium falciparum Sir2 (PF13_0152, Sir2A); assay: pfSir2 binders on small-molecule microarrays, primary screen, biochemical, small-molecule microarray, 635 nm fluorescence (AID 1098); details: small-molecule microarray binding, fluorescence 635 nm; higher = more signal;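 further: score merges spot fluorescence intensity with its signal-to-noise ratio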
[2] = small-molecule microarray binders of probe aDKK1, primary screen, biochemical, biotinylated probe, 635/667 nm fluorescence (AID 1099); details: higher = more signal;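 further: score merges 667nm spot fluorescence with signal to noise across triplicate slides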
[3] = small-molecule microarray binders of probe aCHRDL2, primary screen, biochemical, biotinylated probe, 635/667 nm fluorescence (AID 1100); details: higher = more signal
[4] = splicing luciferase reporter signal modulators, primary screen, spliceosome inhibition project, cell-based, HEK293, splice +/- reporter (AID 1101); details: luminescence, 24 h, higher = more signal, called active from +8 up or from −8 down;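 further: HEK293 cells carrying a splicing-competent luciferase reporter gene; test concentration not given here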
[5] = biological target: Fibroblast growth factor 10 (Homo sapiens) (UniProt O15520); assay: FGF10 binders on small-molecule microarrays, primary screen, biochemical, small-molecule microarray, 635 nm fluorescence (AID 1102); details: FGF10 binding, fluorescence 635 nm, higher = more signal
Chain of Fibroblast growth factor 10 (Homo sapiens) (O15520 whole entry, looked up): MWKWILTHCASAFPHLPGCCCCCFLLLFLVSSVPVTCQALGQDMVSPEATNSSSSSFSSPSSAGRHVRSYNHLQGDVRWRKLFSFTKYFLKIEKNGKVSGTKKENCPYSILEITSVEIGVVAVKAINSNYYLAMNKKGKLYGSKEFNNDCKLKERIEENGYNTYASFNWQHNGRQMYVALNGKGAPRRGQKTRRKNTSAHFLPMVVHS

[6] = system: glycogen synthase kinase-3 (GSK3A per assay name; protocol says GSK3B); assay: GSK3 binders on small-molecule microarrays, primary screen, biochemical, small-molecule microarray, 635 nm fluorescence, GSK3A (AID 1103); details: small-molecule microarray binding, fluorescence 635 nm; higher = more signal; further: the record names both GSK3A and GSK3B
[7] = biological target: Epidermal growth factor receptor (Homo sapiens) (UniProt P00533); assay: EGFR binders on small-molecule microarrays, primary screen, biochemical, small-molecule microarray, 635 nm fluorescence (AID 1104); details: EGFR binding, higher = more signal;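 further: score merges 667 nm emission intensity with spot signal to noise over triplicate slides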
Chain of Epidermal growth factor receptor (Homo sapiens) (P00533 whole entry, looked up): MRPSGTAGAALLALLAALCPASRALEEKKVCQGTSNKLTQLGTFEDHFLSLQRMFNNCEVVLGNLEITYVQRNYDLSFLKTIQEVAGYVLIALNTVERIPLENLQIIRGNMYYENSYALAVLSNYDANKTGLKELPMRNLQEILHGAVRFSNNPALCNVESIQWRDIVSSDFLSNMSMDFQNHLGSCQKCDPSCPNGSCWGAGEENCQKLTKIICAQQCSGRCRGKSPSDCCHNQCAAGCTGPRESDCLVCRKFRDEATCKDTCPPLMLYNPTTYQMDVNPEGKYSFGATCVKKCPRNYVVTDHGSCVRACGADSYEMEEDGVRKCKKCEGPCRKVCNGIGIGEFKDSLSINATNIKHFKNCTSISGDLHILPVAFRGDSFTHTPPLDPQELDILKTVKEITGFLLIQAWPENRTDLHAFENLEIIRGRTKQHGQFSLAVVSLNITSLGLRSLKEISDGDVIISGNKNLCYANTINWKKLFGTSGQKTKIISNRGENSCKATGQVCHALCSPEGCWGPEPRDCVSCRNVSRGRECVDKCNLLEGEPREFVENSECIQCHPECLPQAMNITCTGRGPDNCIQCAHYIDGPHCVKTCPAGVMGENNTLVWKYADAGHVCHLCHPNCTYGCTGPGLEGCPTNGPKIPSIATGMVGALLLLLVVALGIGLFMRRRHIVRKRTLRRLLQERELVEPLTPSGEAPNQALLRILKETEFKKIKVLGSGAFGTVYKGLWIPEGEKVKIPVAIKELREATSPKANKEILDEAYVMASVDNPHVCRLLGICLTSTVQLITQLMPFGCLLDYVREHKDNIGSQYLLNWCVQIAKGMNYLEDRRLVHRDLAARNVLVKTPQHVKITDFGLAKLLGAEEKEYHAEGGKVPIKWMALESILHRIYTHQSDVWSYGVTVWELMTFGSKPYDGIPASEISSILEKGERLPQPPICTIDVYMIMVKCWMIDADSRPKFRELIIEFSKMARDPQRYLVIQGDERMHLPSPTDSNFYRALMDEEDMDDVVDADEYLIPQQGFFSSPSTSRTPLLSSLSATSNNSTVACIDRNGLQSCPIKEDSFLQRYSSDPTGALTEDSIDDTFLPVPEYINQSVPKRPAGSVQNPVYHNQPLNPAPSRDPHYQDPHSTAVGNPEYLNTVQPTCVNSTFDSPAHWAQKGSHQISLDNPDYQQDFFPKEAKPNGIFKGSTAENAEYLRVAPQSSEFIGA

[8] = biological target: Follistatin-related protein 3 (Homo sapiens) (UniProt O95633); assay: FSTL3 binders on small-molecule microarrays, primary screen, biochemical, small-molecule microarray, 635 nm fluorescence (AID 1105); details: FSTL3 binding, higher = more signal;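 further: score merges emission near 667 nm and signal to noise per printed spot across three slides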
Chain of Follistatin-related protein 3 (Homo sapiens) (O95633 whole entry, looked up): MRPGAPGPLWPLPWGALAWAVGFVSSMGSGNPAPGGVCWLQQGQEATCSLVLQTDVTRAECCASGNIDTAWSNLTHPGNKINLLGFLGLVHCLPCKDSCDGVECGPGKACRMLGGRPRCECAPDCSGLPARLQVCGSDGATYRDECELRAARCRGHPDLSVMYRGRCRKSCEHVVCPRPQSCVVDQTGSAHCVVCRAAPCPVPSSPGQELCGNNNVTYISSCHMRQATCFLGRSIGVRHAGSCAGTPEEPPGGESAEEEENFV

[9] = biological target: Dickkopf-related protein 1 (Homo sapiens) (UniProt O94907); assay: DKK1 binders on small-molecule microarrays, primary screen, biochemical, small-molecule microarray, 635 nm fluorescence scan (AID 1106); details: DKK1 binding, higher = more signal;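 further: score merges emission near 667 nm with signal to noise over three replicate slides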
Chain of Dickkopf-related protein 1 (Homo sapiens) (O94907 whole entry, looked up): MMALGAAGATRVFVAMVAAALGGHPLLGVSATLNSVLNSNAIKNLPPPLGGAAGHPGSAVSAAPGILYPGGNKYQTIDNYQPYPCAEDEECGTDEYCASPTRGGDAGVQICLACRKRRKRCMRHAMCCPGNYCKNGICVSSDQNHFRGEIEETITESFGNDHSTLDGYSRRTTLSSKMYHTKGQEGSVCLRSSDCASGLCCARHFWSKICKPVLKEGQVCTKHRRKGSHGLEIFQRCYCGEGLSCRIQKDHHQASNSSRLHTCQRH

[10] = system: Inhibin beta A chain (activin A); assay: INHBA (activin A) binders on microarrays, primary screen, biochemical, small-molecule microarray, 635 nm fluorescence scan (AID 1107); details: small-molecule microarray binding, higher = more signal;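 further: mouse activin A protein probed at 4.33 µg/mL on printed slides; score merges bound-protein fluorescence near 667 nm with spot signal-to-noise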
[11] = system: Human papillomavirus type 1a protein E7 (residues 44-93); assay: HPV1a E7 fragment binders on microarrays, primary screen, biochemical, small-molecule microarray, residues 44-93, 635 nm fluorescence (AID 1108); details: small-molecule microarray binding, fluorescence 635 nm; higher = more signal;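 further: E7 fragment applied at 1 µg/mL in TBST for 1 h at 4 C; score combines spot fluorescence with its signal to noise ratio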
[12] = modulators of HCV replicon luciferase signal, primary screen, HCV replication inhibitor project, Huh7 cells, luciferase reporter (AID 1109); details: 48 h, higher = more signal;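 further: huh7 hepatoma cells harbouring a luciferase neomycin HCV replicon reporter; luciferase luminescence as measure of HCV replicon replication; test concentration not given here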
[13] = biological target: Left-right determination factor 2 (Homo sapiens) (UniProt O00292); assay: LEFTY2 binders on small-molecule microarrays, primary screen, biochemical, small-molecule microarray, 635 nm fluorescence scan (AID 1110); details: LEFTY2 binding, higher = more signal
Chain of Left-right determination factor 2 (Homo sapiens) (O00292 whole entry, looked up): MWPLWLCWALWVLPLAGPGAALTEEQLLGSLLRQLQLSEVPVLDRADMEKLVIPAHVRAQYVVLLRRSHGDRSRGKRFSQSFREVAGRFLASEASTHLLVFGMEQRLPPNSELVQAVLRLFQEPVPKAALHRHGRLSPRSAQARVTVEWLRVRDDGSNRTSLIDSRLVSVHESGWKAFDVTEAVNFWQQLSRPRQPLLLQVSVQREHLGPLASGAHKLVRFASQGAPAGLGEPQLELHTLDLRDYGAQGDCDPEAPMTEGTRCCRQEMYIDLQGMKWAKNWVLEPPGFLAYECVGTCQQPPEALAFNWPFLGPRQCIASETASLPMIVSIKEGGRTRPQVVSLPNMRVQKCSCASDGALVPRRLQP

[14] = biological target: Calmodulin-1 (Homo sapiens) (UniProt P0DP23); assay: CALM1 binders on microarrays, EGTA buffer, profiling panel, biochemical, small-molecule microarray, Cy5-labelled CALM1 (AID 1111); details: Cy5-CALM1 binding fluorescence, higher = more signal;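 further: labelled calmodulin applied in Tris saline Tween buffer holding calcium plus EGTA and DTT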
[15] = biological target: Calmodulin-1 (Homo sapiens) (UniProt P0DP23); assay: calcium-bound CALM1 binders on microarrays, profiling panel, artefact control for SMM control-protein annotation, biochemical, small-molecule microarray, Cy5-labelled CALM1, plus calcium (AID 1112); details: Cy5-CALM1 binding fluorescence, higher = more signal;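 further: score merges spot fluorescence with signal to noise from triplicate slides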
[16] = small-molecule microarray binders of probe aWnt5a, primary screen, biochemical, biotinylated probe, 635/667 nm fluorescence (AID 1113); details: higher = more signal;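 further: score merges 667 nm fluorescence intensity with signal-to-noise per printed feature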
[17] = small-molecule microarray binders of probe aShh, primary screen, biochemical, biotinylated probe, 635/667 nm fluorescence (AID 1114); details: higher = more signal;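 further: probe is biotin-labelled aShh protein from a stem cell growth factor screen; measures binding of labelled protein to compounds printed on the slide; score merges feature fluorescence at 667 nm with signal-to-noise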
[18] = small-molecule microarray binders of probe aNog, primary screen, biochemical, biotinylated probe, 635/667 nm fluorescence (AID 1115); details: higher = more signal;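 further: probe is biotinylated aNog protein used at 0.15 µg/mL for 1 h at 4 C; z-score combines 667 nm fluorescence of each spot with its signal to noise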
[19] = biological target: Torsin-1A-interacting protein 1 (Homo sapiens) (UniProt Q5JTV8); assay: LAP1 binders from COS7 cell lysate, primary screen, small-molecule microarray, 635/667 nm fluorescence (AID 1116); details: COS7-hLAP1 lysate binding, 635 nm fluorescence, higher = more signal
Chain of Torsin-1A-interacting protein 1 (Homo sapiens) (Q5JTV8 whole entry, looked up): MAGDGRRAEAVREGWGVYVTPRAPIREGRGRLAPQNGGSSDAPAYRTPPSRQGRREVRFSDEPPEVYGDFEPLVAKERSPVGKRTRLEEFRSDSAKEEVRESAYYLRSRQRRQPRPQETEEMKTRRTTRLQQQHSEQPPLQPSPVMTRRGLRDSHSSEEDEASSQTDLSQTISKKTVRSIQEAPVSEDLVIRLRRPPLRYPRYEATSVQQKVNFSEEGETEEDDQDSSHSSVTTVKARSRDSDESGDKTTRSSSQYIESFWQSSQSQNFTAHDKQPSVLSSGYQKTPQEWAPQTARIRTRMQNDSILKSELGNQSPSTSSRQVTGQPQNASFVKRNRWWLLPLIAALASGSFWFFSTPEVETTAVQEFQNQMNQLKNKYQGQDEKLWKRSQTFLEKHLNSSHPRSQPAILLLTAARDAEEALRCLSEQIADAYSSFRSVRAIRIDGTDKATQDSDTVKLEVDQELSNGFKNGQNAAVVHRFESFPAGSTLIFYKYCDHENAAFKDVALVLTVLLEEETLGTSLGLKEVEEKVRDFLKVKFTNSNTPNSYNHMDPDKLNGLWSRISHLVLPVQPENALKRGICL

[20] = biological target: Alpha-bungarotoxin (Bungarus multicinctus) (UniProt P60615); assay: alpha-bungarotoxin binders on microarray, profiling panel, artefact control for SMM control protein annotation, biochemical, small-molecule microarray, Alexa647 label, 635/667 nm fluorescence (AID 1117); details: alpha-BTX-A647 binding fluorescence, higher = more signal
Chain of Alpha-bungarotoxin (Bungarus multicinctus) (P60615 whole entry, looked up): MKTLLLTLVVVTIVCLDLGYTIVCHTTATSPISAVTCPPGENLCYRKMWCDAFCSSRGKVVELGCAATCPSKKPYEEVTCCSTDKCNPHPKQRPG

| Structure (SMILES) | composite z-score [1] | composite z-score [2] | composite z-score [3] | z-score [4] | composite z-score [5] | composite z-score [6] | composite z-score [7] | composite z-score [8] | composite z-score [9] | composite z-score [10] | composite z-score [11] | z-score [12] | composite z-score [13] | composite z-score [14] | composite z-score [15] | composite z-score [16] | composite z-score [17] | composite z-score [18] | composite z-score [19] | composite z-score [20] |
| --- | --- | --- | --- | --- | --- | --- | --- | --- | --- | --- | --- | --- | --- | --- | --- | --- | --- | --- | --- | --- |
| CC(C)CON=C1[C@H]2CCn3c(=O)n(-c4ccccc4)c(=O)n3[C@H]2[C@H](O)[C@@H]2O[C@H]12 | 0.734 | -0.217 | -0.481 | -0.271 (inactive) | 0.229 | 0.298 | 0.481 | 0.532 | 1.2 | -0.0603 | -0.626 | -2.53 | 0.598 | -0.148 | -0.687 | -0.291 | -0.267 | -0.269 | 0.14 | 0.0478 |
| CC(C)NC(=O)[C@@]1(C)c2ccccc2C(=O)N(Cc2cc(F)cc(C(F)(F)F)c2)[C@H]1c1ccc(CO)cc1 | 0.442 | 0.574 | 0.384 | -0.0501 (inactive) | 1.27 | 0.917 | 0.655 | 0.57 | -0.12 | 0.858 | 1.3 | 0.0589 | -0.0164 | 0.304 | 0.418 | -0.0165 | -0.121 | -0.347 | 0.363 | 1.16 |
| COCCNC(=O)OCC1CCCC2(CC(OC(=O)NCCc3ccc(F)cc3)CC(CCC(=O)N[C@@H](C)C(=O)OC)O2)O1 (stereo not given in full) | 1.16 | -0.115 | -0.273 | -1.09 (inactive) | 0.842 | 1.26 | 0.601 | 1.22 | 0.932 | 0.415 | 1.37 | -0.376 | 1.02 | -0.104 | -0.685 | -0.0643 | -0.0035 | -0.0827 | 0.0096 | 0.429 |
| CC(CCN1CCCCc2nc(C)c(C)cc21)=NOC(C)CN1CCCc2nc(C)c(C)cc21 (stereo not given) | 1.53 | 0.699 | -0.324 | 0.506 (inactive) | 1.35 | 1.32 | 1.56 | 1.47 | 1.05 | 1.5 | 1.2 | -0.974 | 1.12 | 1.09 | -0.573 | 0.298 | 1.25 | 0.578 | 1.13 | 2.07 |
| [N-]=[N+]=NCc1ccccc1[C@@H]1OC(c2ccc(OCCCO)cc2)=N[C@]1(Cc1ccccc1)C(=O)N1CCOCC1 | 1.57 | 1.2 | 0.798 | -0.962 (inactive) | 1 | 1.29 | 0.0588 | 0.589 | 0.315 | 0.182 | 0.0452 | -2.03 | 0.343 | 1.93 | 1.05 | 0.141 | 0.26 | 1.9 | 3.31 | 1.62 |
| O=C1O[C@@H](c2ccccc2)[C@@H](c2ccccc2)N2[C@@H](c3ccccc3OCCO)[C@]3(C(=O)Nc4ccc(C#CCCO)cc43)[C@@H](C(=O)O)[C@H]12 | 1.58 | -0.878 | -0.721 | -2.02 (inactive) | 0.608 | 1.03 | -0.0589 | 0.14 | -0.167 | 1.24 | 1.42 | -1.99 | -0.28 | 1.04 | 0.734 | 0.385 | 0.633 | 1.32 | 1.17 | 2.53 |
